From PubChem
GLD-1 RNA inh = GLD-1-TGE RNA interaction inhibition (C. elegans). purified GLD-1 + fluorescein TGE RNA, fluorescence polarization. inhibition, % at 5.96 µM. actives 0.44% (n = 320,000). AID 2280;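 active = percent inhibition above a per-plate cutoff, the plate mean of test compounds plus 3 SD, cut at about 30% in these data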;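 also: 0% = DMSO wells with GLD-1 and probe and 100% = wells lacking GLD-1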
Target sequence (Q17339 whole entry, looked up): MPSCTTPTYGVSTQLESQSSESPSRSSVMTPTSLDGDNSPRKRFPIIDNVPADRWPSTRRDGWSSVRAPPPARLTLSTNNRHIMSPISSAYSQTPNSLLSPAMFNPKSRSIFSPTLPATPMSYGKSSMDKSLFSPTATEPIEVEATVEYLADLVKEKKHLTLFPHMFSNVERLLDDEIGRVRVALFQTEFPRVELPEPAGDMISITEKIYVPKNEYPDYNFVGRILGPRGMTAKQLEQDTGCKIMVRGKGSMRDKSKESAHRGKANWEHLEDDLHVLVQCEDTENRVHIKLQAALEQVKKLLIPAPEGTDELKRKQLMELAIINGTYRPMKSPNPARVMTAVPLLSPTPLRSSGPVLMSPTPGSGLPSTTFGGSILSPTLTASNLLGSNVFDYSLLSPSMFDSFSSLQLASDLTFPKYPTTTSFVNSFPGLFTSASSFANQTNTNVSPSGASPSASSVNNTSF
BCLXL inh = inhibitors of human Bcl-xL; Q07817; GST-Bcl-xL / FITC-Bim BH3 peptide fluorescence polarization; inhibition, % at 10.9 µM; actives 0.7% (n = 320,000); AID 2129;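 active = inhibition above the mean of all tested compounds plus 3 SD, cutoff set per campaign, cut at about 30% in these data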;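 also: 0% = DMSO wells and 100% = unlabeled Bim-BH3 peptide competitor; inhibitors lower millipolarization by displacing the labeled peptide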
MEX-5 binding = C. elegans MEX-5 TCR-2 RNA binding activity; actives 0.38% (n = 300,000); activity score (negative = inhibition of binding), % at 10 µM; MEX-5/FITC-TCR2 RNA binding, fluorescence polarization; active compounds read low;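 active = inhibition past about -25% in most replicates, and total fluorescence under double the plate's negative control median, limit read from the data; inconclusive = replicates evenly split on the limit, or fluorescence at least double controls; inactive = too little inhibition in most replicates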;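 also: 0% = DMSO and -100% = 5 µM competing unlabeled TCR2 RNA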
MCL1 BIM primary = inhibitors of human MCL1 binding to BIM-BH3 peptide | actives 0.68% (n = 320,000) | inhibition, % at 10.9 µM | GST-MCL1 / FITC-Bim-BH3 fluorescence polarization;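 active = inhibition above the mean inhibition of all tested compounds plus 3 SD, set per campaign, cut at about 40% in these data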;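 also: 0% = DMSO wells and 100% = unlabeled Bim-BH3 peptide control; higher means more loss of mP so more displacement of Bim peptide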
LANA-H2B inh = blocks KSHV LANA binding to histone H2A/H2B; cell-free LANA-H2A/H2B peptide, fluorescence polarization; inhibition, % (test concentration not listed); actives 0.6% (n = 320,000); in the data active = inhibition mostly above about 10%, no sharp cut-off; inactive = mostly below about 6.7%
Yeast superoxide = caloric restriction mimetics inhibiting age-related superoxide in yeast; AID 2690; superoxide response (% of plate mean), % at 10 µM; S. cerevisiae aged cells, superoxide DHE fluorescence; active compounds read low; actives 0.18% (n = 330,000);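 active = superoxide response under a set limit, about three screen SD below normal, cut at about 65% in these data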;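 also: yeast aged for seven days with compound at 30 °C before DHE staining; 100% = average MFI of all compound-treated wells on the plate with controls excluded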
Bcl-xL conf = Bcl-xL (human) inhibition, MCL1 counter-screen confirmation | AID 2166 | inhibition, % at 10.9 µM | GST-Bcl-xL / FITC-Bim BH3 peptide FP binding | shares compounds with MCL1 BIM primary | actives 54% (n = 1,700);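 active = inhibition above a cutoff equal to the mean inhibition of all tested compounds plus 3 SD, cut at about 30% in these data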;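 also: 0% = DMSO wells and 100% = unlabeled Bim BH3 control peptide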
MCL1 BIM confirm = MCL1-BIM-BH3 interaction inhibition, confirmation; GST-MCL1 / FITC-Bim-BH3 fluorescence polarization; inhibition, % at 10.9 µM; shares compounds with MCL1 BIM primary; actives 61% (n = 1,700);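 active = inhibition above the average of all tested compounds plus 3 SD, cut at about 40% in these data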;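 also: 0% = DMSO wells and 100% = unlabeled Bim-BH3 control peptide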
GLD-1 TGE cf = GLD-1 TGE RNA interaction inhibition, confirmation | inhibition, % at 5.96 µM | actives 10% (n = 550) | AID 2459 | shares compounds with GLD-1 RNA inh | GLD-1/FL-TGE RNA fluorescence polarization, biochemical;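 active = average inhibition across triplicates above the hit cutoff set in the primary screen, cut at about 32% in these data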;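 also: 0% = GLD-1 with RNA probe and DMSO and 100% = wells lacking GLD-1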
The depositor's hits bear a star; ? = inconclusive; nt = no result given; + = active, no number. This is a sample that favours compounds with a hit; in the whole collection about 1.9% have one here.

SMILES	GLD-1 RNA inh	BCLXL inh	MEX-5 binding	MCL1 BIM primary	LANA-H2B inh	Yeast superoxide	Bcl-xL conf	MCL1 BIM confirm	others
CCOc1cc(/C=C(/C#N)c2nc3ccccc3[nH]2)ccc1Oc1ccc([N+](=O)[O-])cn1	-3	-4	0	1	-5	119	nt	nt
CC1(C)CC(=O)C2=C(C1)Nc1ccccc1S2	49*	56*	?	59*	-2	78	56*	62*	GLD-1 TGE cf=19
COC(=O)c1c(NC(=O)CSc2ncn[nH]2)sc(C)c1C	32*	56*	-1	71*	0	101	1	6	GLD-1 TGE cf=-9
COc1ccc2[nH]c(C)c(CCN(Cc3cccs3)C(=S)Nc3ccc(F)cc3)c2c1	49*	73*	-6	75*	11	91	41*	52*	GLD-1 TGE cf=-1
O=C(O)c1ccc(-n2cccc2/C=C2/SC(=O)N(CC(=O)N3CCCC3)C2=O)cc1	1	14	-21	55*	4	87	19	50*
CCOC(=O)C1=C(C)OC(N)=C(C#N)C1c1cc2c(cc1[N+](=O)[O-])OCO2 (stereo unspecified)	38*	36*	-2	44*	-2	151	49*	73*	GLD-1 TGE cf=7
O=C1C=C(O)c2cccc3cccc1c23	36*	71*	0	86*	-1	103	67*	86*	GLD-1 TGE cf=57*
O=C1NC(=S)N(C(=O)c2ccc(F)cc2)/C1=C/c1cccnc1	2	4	1	-5	-2	92	nt	nt
CC1(C)CC(=O)C2=C(C1)Nc1ccccc1N=C2	63*	91*	-16	106*	3	103	29	27
NC(=O)Cc1ccc(C(=O)CSc2nnc(-c3ccncc3)n2C2CC2)s1	3	nt	nt	nt	3	108	nt	nt
O=C(CN1CCCC1)NCc1ccccc1	-4	5	1	8	0	104	nt	nt
Cc1ccccc1Nc1cc2ccccc2c(=O)[nH]1	50*	82*	-22	81*	-5	114	85*	93*
COCCn1c(=NC(=O)c2ccc(S(=O)(=O)N3CCCc4ccccc43)cc2)sc2cc(S(C)(=O)=O)ccc21	32*	4	2	2	-2	108	nt	nt	GLD-1 TGE cf=-8
Cc1cc2cc(CNC(=O)c3ccc4c(c3)OCO4)ccc2[nH]1	33*	37*	-2	53*	0	109	19	9	GLD-1 TGE cf=0
Cc1ccc(NC(=O)c2cccc(-n3cnnn3)c2)cc1Cl	5	-9	nt	-11	1	92	nt	nt
Cc1nc(SCC(=O)NCc2ccc3c(c2)OCO3)nc(C)c1C	4	nt	nt	nt	-7	89	nt	nt
Cc1ccc2nc3n(c(=O)c2c1)-c1ccc(Cl)cc1C(=O)NC3CC(C)C (stereo unspecified)	9	nt	nt	nt	-3	95	nt	nt
COc1ccc(/C=C2\SC(=O)NC2=S)cc1OC	100*	102*	-36*	122*	nt	96	38*	36
CCCS(=O)(=O)c1c(S(=O)(=O)CCC)c2c(N)cccn2c1C(=O)OC	35*	21	-10	12	4	96	nt	nt	GLD-1 TGE cf=-1
COc1ccc(S(=O)(=O)N(C)C[C@H]2Oc3ccc(NC(=O)NC4CCCCC4)cc3C(=O)N([C@H](C)CO)C[C@@H]2C)cc1	3	nt	nt	nt	-2	101	nt	nt
CCOc1ccc(S(=O)(=O)NC2CCCCCC2)cc1	-1	-3	1	-2	2	112	nt	nt
COc1cc2c(cc1OC)[C@@H](NC(=O)C(C)C)[C@H](OCc1ccccc1)C2	nt	nt	nt	nt	nt	103	nt	nt
CC1CN(C(=S)Nc2ccc(SC(F)F)cc2)CC(C)O1 (stereo unspecified)	3	0	2	6	0	103	nt	nt
Cc1ccc(S(=O)(=O)Nc2ccccc2C(N)=O)cc1	5	0	1	-2	4	105	nt	nt
Cc1cccc(S(=O)(=O)Nc2nc3ccccc3nc2OC(C)C)c1	7	1	-1	0	1	98	nt	nt
SMILES	GLD-1 RNA inh	BCLXL inh	MEX-5 binding	MCL1 BIM primary	LANA-H2B inh	Yeast superoxide	Bcl-xL conf	MCL1 BIM confirm	others
COc1ccc2c(c1)CC/C(=C\c1ccc(C)o1)C2=O	39*	43*	-2	48*	2	91	nt	nt	GLD-1 TGE cf=-12
CCC(Sc1nc(C)cc(=O)[nH]1)C(=O)Nc1nnc(C)s1 (stereo unspecified)	-5	6	-1	3	1	101	nt	nt
CCOc1cccc(-c2nnc(SCC(=O)Nc3cc(OC)cc(OC)c3)n2N)c1	2	5	1	5	-1	116	nt	nt
O=C(CN1CCCc2ccccc21)NCc1ccccc1Cl	-64	62*	-1	68*	3	100	11	-2
Cn1c(=O)c2cc(NCc3ccccc3)nnc2n(C)c1=O	32*	46*	-3	44*	1	116	nt	nt	GLD-1 TGE cf=5
NCC(=O)NCC(=O)NC[C@H]1O[C@@H](n2cnc3c(N)ncnc32)[C@H](O)[C@@H]1O	nt	nt	nt	nt	nt	92	nt	nt
Cc1c(O)ccc(-c2n[nH]c(C(=O)O)c2-c2nc3ccccc3s2)c1O	44*	11	-58*	14	5	111	nt	nt	GLD-1 TGE cf=51*
CNCc1ccccc1Sc1cccc(O)c1	4	4	0	-6	4	105	nt	nt
CC(=O)Nc1ccccc1C(=O)C(=O)Nc1ccc(Cl)cc1	9	4	-1	7	-4	90	nt	nt
CC(C)CCN(C(=O)CCCSc1nc2ccccc2[nH]1)c1c(N)n(Cc2ccccc2)c(=O)[nH]c1=O	47*	26	-14	27	nt	101	nt	nt	GLD-1 TGE cf=65*
C[C@H](CO)N1C[C@H](C)[C@@H](CN(C)S(C)(=O)=O)Oc2c(NC(=O)Nc3ccccc3)cccc2C1=O	2	nt	nt	nt	nt	88	nt	nt
O=C(C1CCN(S(=O)(=O)c2ccccc2)CC1)N1CCN(Cc2ccccc2)CC1	nt	nt	0	nt	-6	88	nt	nt
CCCC(=O)NCc1ccc2c(c1)cc(C)n2C	54*	48*	-4	52*	-1	101	11	4	GLD-1 TGE cf=10
